Here are results for 40 compounds from PubChem BioAssay (Tox21).

Results filed as inconclusive are left out. Values without a mark were called inactive. Active and inactive are the calls of the source. Calls come from the whole dose curve; as a rule, active = well fitted cell-killing curve with a large enough effect in the repeat runs; inconclusive = weak or mixed curves, or effect the other way; inactive = no such curve, though single readings can be large or run the other way. Non-standard residues stand in square brackets, D forms with d. Residues, ends and D or L forms follow the SMILES beside them. *: point of attachment. Sta = CC(C)C[C@H](N)[C@@H](O)CC(=O)O; Isovaleryl = CC(C)CC(=O)*
% is set by controls: 0 for no effect and ±100 for the full control effect.

This assay is described as follows: qHTS assay to identify small molecule antagonists of the peroxisome proliferator-activated receptor gamma (PPARg) signaling pathway - cell viability counter screen (AID 743194). Note: nearly all actives have a fitted effect of over 55% in size. Conditions: PPARg-bla HEK293H viability, CellTiter-Glo luminescence, 17 h, co-treated with 50 nM rosiglitazone; series mostly up to 62.6 µM. From the text:
U.S. Tox21 Program National Center for Advancing Translational Sciences [NCATS] NIH Chemical Genomics Center [NCGC] U.S. Environmental Protection Agency [EPA] National Institutes of Environmental Health Sciences [NIEHS] National Toxicology Program [NTP] U.S. Food and Drug Administration [FDA] Tox21 Assay Overview: The peroxisome proliferator-activated receptors (PPARs) are lipid-activated transcription factors of the nuclear receptor superfamily with three distinct subtypes namely PPAR alpha, PPAR delta (also called PPAR beta) and PPAR gamma (PPARg). All these subtypes heterodimerize with Retinoid X receptor (RXR) and these heterodimers regulate transcription of various genes. PPAR-gamma receptor (glitazone receptor) is involved in the regulation of glucose and lipid metabolism. To identify the compounds that activate PPAR-gamma signaling, GeneBLAzer PPAR gamma UAS-bla HEK293H cell line (Invitrogen, Carlsbad, CA, USA) containing a beta-lactamase reporter gene under the control of an Upstream Activator Sequence (UAS) was used to screen the Tox21 compound library. The cytotoxicity of the Tox21 compound library against the PPARg-bla cell line was tested in parallel by measuring the cell viability using CellTiter-Glo assay in the same wells.
Tox21 Assay Protocol Summary: PPARg-bla cells were dispensed at 3000 cells/5uL/well in 1536-well black wall/clear bottom plates using a Multidrop Combi (Thermo Fisher Scientific, Waltham, MA) dispenser. After the assay plates were incubated at 37 C and 5% CO2 for 5 h, 23 nL of compounds dissolved in DMSO, positive controls or DMSO only was transferred to the assay plate by a Pintool station (Kalypsys, San Diego, CA), followed by addition of 1ul Rosiglitazone (50 nM, final concentration in the wells). The assay plates were incubated at 37 C for 17 h, and then 1 uL of LiveBLAzerTM B/G FRET substrate was added using a Bioraptr Flying Reagent Dispenser (FRD) workstation (Beckman Coulter, Indianapolis, IN, USA). The assay plates were incubated at room temperature for 1 h and fluorescence intensity was measured by an Envision plate reader (PerkinElmer, Shelton, CT). For cell viability readout that measures cytotoxicity, 4 ul/well of CellTiter-Glo reagent was added into the assay plates using a Flying Reagent Dispenser. After 30 min incubation at room temperature, the luminescence intensity in the plates was measured using a ViewLux plate reader (PerkinElmer).
For orientation: In qHTS, concentration-response curves come from the screen itself.
Turning to `O=c1[nH]c(=O)c2cn[nH]c2[nH]1`, the outcome was inactive. With `Cc1cc(N)no1`, the outcome was inactive. On to `CCOC(=O)CC(C(C)=O)C(C)=O`, for which the result was inactive. Regarding `CCCCCCCCOCCC#N`, the outcome was inactive. For the compound `CC(C)=CCC/C(C)=C\C#N`, the result was inactive. Regarding `CC(C)(C)c1ccc(C(=O)CCCCl)cc1`, the result was inactive. With `CN1CCN(C(=O)C2CCCCC2)CC1`, the outcome was inactive. For `Cc1cc(O)c(Cl)cc1C`, the result was inactive.

Consider `CC(=O)c1c(C)cc(C(C)(C)C)cc1C`, for which the outcome was inactive. The same measure, in the same setting: in the case of `CC(=O)Nc1ccc(S(=O)(=O)Nc2cc(C)on2)cc1` it was “inactive”; in that of `CN(C)CCc1c[nH]c2ccc(CS(=O)(=O)N3CCCC3)cc12`, “inactive”. `CCCCCCCCS(=O)(=O)O`: the outcome was inactive. On the same count and under the same terms, in the case of `CC(=O)SCC(CC(=O)c1ccc(C)cc1)C(=O)O` (stereo not given) it was “inactive”; in that of `COc1ccc(Cl)cc1C`, “inactive”. On the same count and under the same terms, in the case of `Cc1ccc(NC(N)=O)cc1` it was “inactive”; in that of `CCCCN(CCCC)CCCCCCN(CCCC)CCCC`, “inactive”; in that of `COc1ccc2cc(CCC(C)=O)ccc2c1`, “inactive”. As to `CC(C)CC(=O)N[C@H](C(=O)N[C@H](C(=O)N[C@@H](CC(C)C)[C@@H](O)CC(=O)N[C@@H](C)C(=O)N[C@@H](CC(C)C)[C@@H](O)CC(=O)O)C(C)C)C(C)C` (Isovaleryl-VV[Sta]A[Sta]-OH), the outcome was inactive. Consider `CCCCCC(=O)CC`, for which the outcome was inactive. Same read-out and setting: in the case of `Cc1nc2ccc(Cl)cc2[nH]1` it was “inactive”.

Regarding `CC(C)C[P+](C)(CC(C)C)CC(C)C`, the outcome was inactive. For the compound `N#Cc1cc(NC(=O)C(=O)O)c(Cl)c(NC(=O)C(=O)O)c1`, the outcome was inactive. On the same count and under the same terms, in the case of `C/C=C(\C)C(=O)OC/C=C(\C)CCC=C(C)C` it was “inactive”; in that of `c1coc(Cn2cccc2)c1`, “inactive”. On to `CCCCCCCCCCCCCCCCN(C)C`, for which the activity change, negative = cytotoxicity is 2.19% [at 5.95 µM]. On to `CC(C)C(=O)Nc1cccc(C2CN3CCSC3=N2)c1` (stereo not given), for which the outcome was inactive.

`OCCC(F)(F)C(F)(F)C(F)(F)C(F)(F)C(F)(F)C(F)(F)F`: the outcome was inactive. On to `CC(=O)/C=C/C=C1/C2CCC(C2)C1(C)C` (stereo not given), for which the outcome was inactive. For `N=C(N)N1CCc2ccccc2C1`, the activity change, negative = cytotoxicity is 0.134% [at 5.95 µM]. In the case of `Cc1ccc(N)nc1`, the result was inactive. The same measure, in the same setting: in the case of `CCOC(=O)c1ccc(N(C)C)cc1` it was “inactive”; in that of `Cc1cc(C)c(N)c(Cl)c1`, “inactive”; in that of `COCc1nnc(-c2ccc[n+]([O-])c2)n1-c1c(Cl)c(Cl)cc2[nH]c(=O)c(=O)[nH]c12`, “inactive”.

Turning to `Nc1ccc(C(=O)NCC(=O)O)cc1`, the outcome was inactive. Take `CC1=C(O)C(=O)CO1`: the outcome was inactive. As for `COc1cc2nc(N3CCN(C(=O)C4CCCO4)CC3)nc(N)c2cc1OC` (stereo not given), the outcome was inactive.

In the case of `CCCCS`, the result was inactive. Regarding `N=C(N)S(=O)O`, the outcome was inactive.

Regarding `O=C1CC2(CCCC2)CC(=O)N1CCNCC1COc2ccccc2O1` (stereo not given), the result was inactive. Turning to `O=C1CCCc2c(O)cccc21`, the outcome was inactive.
